Consider 8 compounds from PubChem BioAssay (NCI).

Some test systems named below: HT29 colon; SNB-75 CNS; SNB-19 CNS; U251 CNS; PC-3 prostate; SK-MEL-5 melanoma; UACC-62 melanoma; LOX IMVI melanoma; SK-MEL-28 melanoma; EKVX NSCLC; SN12C renal; UO-31 renal; TK-10 renal; ACHN renal; CAKI-1 renal; A498 renal; CCRF-CEM leukemia; MOLT-4 leukemia; SR leukemia.
Assay in all cases: NCI-60 one-dose screen, 48 h (100 = growth as untreated, 0 = no growth, -100 = all killed)
What all share (details): 10 µM

This is part of a sample that, as a whole, favours compounds with a hit. Of some 83,000 tested, about 20% had one in any assay.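 In brief: 96-well plates, 48 h treatment, single concentration, percent growth endpoint.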 A number with no mark means an inactive call. Active and inactive are the calls of the source. The calls were made as follows: active = growth percent below 10; inactive = the rest.

For the compound `O=C1OCC2=C1C(c1cccc(Br)c1)c1cc3c(cc1N2CCO)CCC3` (centres undefined), the growth in the experiment with HT29 colon is -12.1% (active); with SNB-75 CNS, 37.5%; in the experiment with SNB-19 CNS, 28.8%; in the experiment on U251 CNS it was 5.68% (active); in the experiment on PC-3 prostate, 22.4%; in the experiment on SK-MEL-5 melanoma, -12.6% (active). The growth in the experiment with UACC-62 melanoma is 20.2%; in the experiment on LOX IMVI melanoma, 15.5%; in the experiment with SK-MEL-28 melanoma, 62%; in the experiment on EKVX NSCLC, 47.7%; in the experiment on SN12C renal it was 21.2%; in the experiment with UO-31 renal, 33.9%. In addition, the growth with TK-10 renal is 62.6%; with ACHN renal, 20.9%; with CAKI-1 renal, 20.8%; in the experiment with A498 renal, -11.2% (active); in the experiment on CCRF-CEM leukemia, 8.55% (active); with MOLT-4 leukemia, 14.1%. In addition, the growth with SR leukemia is 28.5%.
Consider `COc1cccc(C2C3=C(COC3=O)N(CCO)c3cc(OC)ccc32)c1` (centres undefined), for which the growth in the experiment with HT29 colon was -8.66% (active); in the experiment on SNB-75 CNS, 27.2%; with SNB-19 CNS, 33.3%; in the experiment with U251 CNS, 12.7%; in the experiment with PC-3 prostate, 26.9%; with SK-MEL-5 melanoma, -3.6% (active). In addition, the growth with UACC-62 melanoma was 14.6%; in the experiment with LOX IMVI melanoma, 23.9%; with SK-MEL-28 melanoma, 56.1%; with EKVX NSCLC it was 40.5%; in the experiment on SN12C renal it was 27%; in the experiment with UO-31 renal it was 50.4%. Also, the growth was 51.8% with TK-10 renal; 31.9% with ACHN renal; 36.7% in the experiment with CAKI-1 renal; -6.88% (active) with A498 renal; 15% with CCRF-CEM leukemia; 19% with MOLT-4 leukemia. Moreover, in the experiment with SR leukemia, the growth is 22.3%.
Regarding `O=C(NC(Cc1ccc(O)cc1)C(=O)N=Nc1c(O)[nH]c2ccccc12)c1ccccc1` (centres undefined), the growth is 101% in the experiment on HT29 colon; 96.2% with SNB-75 CNS; 96.9% in the experiment with SNB-19 CNS; 97.7% in the experiment on U251 CNS; 98.5% in the experiment with PC-3 prostate; 92.4% in the experiment with SK-MEL-5 melanoma. Moreover, the growth in the experiment with UACC-62 melanoma is 88.1%; with LOX IMVI melanoma, 89.1%; in the experiment on SK-MEL-28 melanoma, 109%; in the experiment on EKVX NSCLC it was 97.3%; in the experiment with SN12C renal it was 97.6%; in the experiment with UO-31 renal, 74.9%. Also, the growth in the experiment on TK-10 renal is 97.7%; in the experiment on ACHN renal, 114%; with CAKI-1 renal, 98.9%; with A498 renal it was 109%; with CCRF-CEM leukemia, 89.6%; in the experiment on MOLT-4 leukemia it was 92.1%. Also, the growth in the experiment on SR leukemia is 92.7%.
Take `COc1ccc(C2=NN(C(=O)c3ccc(S(C)(=O)=O)cc3)C(c3ccc(OC)c(OC)c3)C2)c(OC)c1` (centres undefined): the growth in the experiment on HT29 colon was 103%; in the experiment with SNB-75 CNS, 94%; in the experiment on SNB-19 CNS, 99.1%; with U251 CNS, 106%; in the experiment with PC-3 prostate, 90.9%; in the experiment with SK-MEL-5 melanoma, 90%. Further, the growth with UACC-62 melanoma is 95.2%; in the experiment with LOX IMVI melanoma, 103%; with SK-MEL-28 melanoma, 112%; with EKVX NSCLC it was 98.7%; in the experiment with SN12C renal, 100%; with UO-31 renal, 74.9%. Further, the growth in the experiment on TK-10 renal is 116%; in the experiment on ACHN renal, 102%; in the experiment on CAKI-1 renal, 93.1%; in the experiment on A498 renal, 98.5%; with CCRF-CEM leukemia, 103%; with MOLT-4 leukemia it was 92.2%. The growth in the experiment with SR leukemia was 97.2%.
Take `COc1ccc(CN2CCC(N3CCCC3=O)c3cc(Cl)ccc32)cc1` (centres undefined): the growth is 88.8% in the experiment with HT29 colon; 103% in the experiment on SNB-75 CNS; 99.5% in the experiment on SNB-19 CNS; 105% in the experiment on U251 CNS; 84.4% in the experiment on PC-3 prostate; 103% with SK-MEL-5 melanoma. The growth in the experiment on UACC-62 melanoma was 85.2%; in the experiment on LOX IMVI melanoma, 103%; with SK-MEL-28 melanoma it was 116%; in the experiment on EKVX NSCLC it was 106%; in the experiment with SN12C renal, 99.5%; with UO-31 renal, 73.6%. The growth in the experiment on TK-10 renal is 108%; in the experiment with ACHN renal, 101%; in the experiment on CAKI-1 renal it was 114%; in the experiment on A498 renal, 111%; with MOLT-4 leukemia it was 83%; in the experiment on SR leukemia it was 84.2%.
As for `COc1cc2nc(Nc3cccc(C(=O)O)c3)nc(N)c2cc1OC`, the growth is 103% in the experiment on HT29 colon; 94.6% with SNB-75 CNS; 102% with SNB-19 CNS; 99% in the experiment on U251 CNS; 90.4% in the experiment on PC-3 prostate; 99.7% in the experiment on SK-MEL-5 melanoma. Further, the growth in the experiment with UACC-62 melanoma is 90.2%; in the experiment with LOX IMVI melanoma, 96.3%; in the experiment on SK-MEL-28 melanoma it was 103%; in the experiment with EKVX NSCLC, 95.2%; in the experiment with SN12C renal, 95.4%; in the experiment with UO-31 renal it was 78.3%. Besides, the growth was 108% in the experiment with TK-10 renal; 93.9% in the experiment on ACHN renal; 93.7% with CAKI-1 renal; 117% with A498 renal; 12.8% with MOLT-4 leukemia; 105% in the experiment on SR leukemia.
Consider `Clc1ccc(Sc2nc(NC3CC3)nc(Sc3ccc(Cl)cc3)n2)cc1`, for which the growth with HT29 colon is 48.8%; with SNB-75 CNS, 92%; in the experiment on SNB-19 CNS it was 105%; in the experiment with U251 CNS, 80%; in the experiment on PC-3 prostate it was 46.8%; with SK-MEL-5 melanoma, 87.9%. Moreover, the growth with UACC-62 melanoma was 82.2%; in the experiment on LOX IMVI melanoma it was 91.3%; in the experiment with SK-MEL-28 melanoma, 87.5%; in the experiment on SN12C renal, 88.5%; with UO-31 renal it was 62.3%; with TK-10 renal, 112%. Besides, the growth is 84.6% in the experiment on ACHN renal; 51.9% with CAKI-1 renal; 83.9% in the experiment on A498 renal; 76.4% in the experiment with CCRF-CEM leukemia; 43.8% in the experiment on MOLT-4 leukemia; 67.3% in the experiment on SR leukemia.
Take `Cc1ccc(CC#N)cc1C`: the growth in the experiment on HT29 colon was 110%; with SNB-75 CNS, 101%; in the experiment with SNB-19 CNS, 94.6%; in the experiment with U251 CNS, 89.9%; with PC-3 prostate, 164%; in the experiment with SK-MEL-5 melanoma it was 99.3%. Further, the growth in the experiment with UACC-62 melanoma was 103%; in the experiment on LOX IMVI melanoma, 96.7%; in the experiment with SK-MEL-28 melanoma it was 137%; in the experiment with EKVX NSCLC it was 87.8%; in the experiment with SN12C renal, 105%; in the experiment on UO-31 renal it was 94.4%. The growth was 107% in the experiment with TK-10 renal; 94.6% in the experiment with ACHN renal; 45.3% in the experiment with CAKI-1 renal; 136% with A498 renal; 128% in the experiment with CCRF-CEM leukemia; 93.9% with MOLT-4 leukemia. The growth in the experiment with SR leukemia is 89.3%.
